Data taken from PubChem BioAssay (NCI).
About 79,000 compounds went through this panel and 15% of them were active in at least one assay; those are over-represented in the sample as a whole. No stated cut-off is given here; in the data, active means growth inhibition above about 70%; inactive means the rest.

Tests used:
[1] = NCI Yeast Anticancer Drug Screen. Data for the rad50 strain (AID 155);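 further: 0% = growth of vehicle-only cultures of the same strain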; details: S. cerevisiae rad50 strain growth inhibition; at 50.0 µM; active compounds read high
In short: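 Relative growth inhibition (compound vs vehicle) was measured in yeast with a defined repair-gene alteration.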

[2] = NCI Yeast Anticancer Drug Screen. Data for the mec2-1 strain (AID 157); details: S. cerevisiae mec2-1 strain, at 50.0 µM, active compounds read high
In short: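 Cells of the genetically defined mec2-1 yeast strain are incubated with test compound. Inhibition of growth is calculated against vehicle-treated controls.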

[3] = NCI Yeast Anticancer Drug Screen. Data for the sgs1 mgt1 strain (AID 161);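 further: 0% = growth of cultures given vehicle only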; details: S. cerevisiae sgs1 mgt1 strain, at 50.0 µM, active compounds read high
In short: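 Mutant yeast exposed to compound; growth scored against vehicle-only wells.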

[4] = NCI Yeast Anticancer Drug Screen. Data for the cln2 rad14 strain (AID 165);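 further: 0% = growth equal to vehicle treated cultures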; details: S. cerevisiae cln2 rad14 strain, at 50.0 µM, active compounds read high
In short: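 The screen exposed genetically defined yeast (cln2 rad14) to test compounds and scored growth inhibition relative to vehicle-treated controls.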

[5] = NCI Yeast Anticancer Drug Screen. Data for the bub3 strain (AID 167); details: S. cerevisiae bub3 mutant strain, at 50.0 µM, active compounds read high
In short: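 Screening used yeast with an engineered genetic alteration affecting cell cycle control. Compound-exposed cultures were compared with vehicle cultures, and reduced growth was taken as inhibition.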

[6] = NCI Yeast Anticancer Drug Screen. Data for the mlh1 rad18 strain (AID 175); details: S. cerevisiae mlh1 rad18 strain growth inhibition; at 50.0 µM; active compounds read high
In short: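 Compound-treated yeast growth, normalised to vehicle controls. Strain bears defined DNA repair mutations.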

Measured: growth inhibition

CC(C)N1CC2CC(CN(C(=O)c3ccc(Cl)cc3)C2)C1
inactive: [1] -30.4% | [2] -8.45% | [3] -8.25% | [4] 2.95% | [5] -16.4% | [6] -5.9%

CCOc1ccc(NC(=O)C(=O)CC(=O)C2=C(C)Nc3ccccc3S2)cc1
inactive: [1] 27.6% | [2] 14.8% | [3] 12.5% | [4] -2.25% | [5] -1% | [6] 28.5%

CN(C=C(C#N)C#N)c1ccccc1
inactive: [1] 8.7% | [2] -4.65% | [3] -0.1% | [4] -3.95% | [5] 9.05% | [6] 16.4%

CCC(=O)C(CC)c1ccc(OC)cc1OC (centres undefined)
inactive: [1] -1.75% | [2] -31.4% | [3] -6.15% | [4] 3.85% | [5] 7.3% | [6] 15.6%

COc1ccc(OC)c(NCc2ccccc2)c1
inactive: [1] -8.6% | [2] -2.5% | [3] -13.9% | [4] -88.5% | [5] -0.4% | [6] 3.65%

COc1ccc2c(c1)C(=O)C1(C2)[C@H](c2ccccc2)C2C(=O)c3cc(OC)ccc3C2[C@H]1c1ccccc1 (some centres undefined)
inactive: [1] -20.4% | [2] -3% | [3] 11.9% | [4] -5.2% | [5] 21.1% | [6] 9.3%

CC(=O)c1cccc(F)c1C(C)c1ccc2ccccc2c1 (centres undefined)
inactive: [1] -3.85% | [2] 0.6% | [3] -8.8% | [4] 3.35% | [5] 15.4% | [6] 1.65%

C=CCN1CC2CON(C(=O)C(OC)(c3ccccc3)C(F)(F)F)C2C1C(C)C (centres undefined)
inactive: [1] 2.05% | [2] -17.7% | [3] 9.15% | [4] 18.2% | [5] 24.2% | [6] -5.85%

CC(=O)NC1c2ccccc2Oc2c(C)cccc21 (centres undefined)
inactive: [1] -8.8% | [2] 0.85% | [3] 1.7% | [4] -15.9% | [5] 2.75% | [6] 2.6%

CCCc1ccc(N=Cc2cc(OC)c(OC)c(OC)c2)cc1
inactive: [1] -1.85% | [2] 13.3% | [3] 13.5% | [4] 4.4% | [5] -8% | [6] 21.6%

C=C(C)CN(C#N)CC(=C)C
inactive: [1] -15.2% | [2] 10.6% | [3] 6.35% | [4] -17.2% | [5] -3.95% | [6] 3.45%

O=c1[nH]c2cc([N+](=O)[O-])ccc2nc1/C(=N/Nc1ccccc1)C(O)c1ccc(Cl)cc1Cl (centres undefined)
inactive: [1] 41% | [2] 3.6% | [3] -11.6% | [4] -20.2% | [5] -7.3% | [6] 34.7%

NC(=O)c1ccncc1
inactive: [1] -5% | [2] -7.3% | [3] -13.1% | [4] 5.35% | [5] -1.05% | [6] -6%

[N-]=[N+]=Nc1ccnc2cc(C(F)(F)F)ccc12
inactive: [1] -31.5% | [2] 3.35% | [3] -2.25% | [4] -36.7% | [5] 4.45% | [6] 11.1%

OC(C(c1ccccc1)N1CCCCC1)C(O)(c1ccccc1)c1ccccc1 (centres undefined)
inactive: [1] 12.2% | [2] -3.15% | [3] 22.6% | [4] 24.9% | [5] 6.2% | [6] -0.5%

CCOC(=O)/C(F)=C/c1cccc(C#N)c1
inactive: [1] 41.6% | [2] -3.35% | [3] 8.1% | [4] 24.7% | [5] 30.7% | [6] 23.9%

C=CCC(c1ccccc1)(c1ccccc1)c1ccccc1
inactive: [1] -3.35% | [2] 5.25% | [3] 3.65% | [4] 3.55% | [5] 7.25% | [6] 8.25%

NN1CC(=O)N(c2ccccc2)CC1=O
inactive: [1] 0.5% | [2] 4.45% | [3] -0.6% | [4] 42.8% | [5] -7.65% | [6] 4.7%

O=C(N/N=C/c1ccc(O)cc1)c1ccccc1NC(=O)C1CC1
inactive: [1] 3.25% | [2] 23.7% | [3] 18.9% | [4] 2.55% | [5] -0.85% | [6] -21.1%

CO/N=C1C=C/C(=N\OC)C\1
inactive: [1] 10.7% | [2] -28.2% | [3] 0.5% | [4] 7.55% | [5] -19.1% | [6] 0.8%

CCOC(=O)C(C#N)(C1C=CCC1)C1C=CCC1 (centres undefined)
inactive: [1] -1.9% | [2] -0.1% | [3] 14.3% | [4] 43.9% | [5] 46.3% | [6] 13.3%

O=C(c1cccc([N+](=O)[O-])c1)N1CCCCC1
inactive: [1] 1.4% | [2] -11.8% | [3] 16.2% | [4] -17.1% | [5] 4.1% | [6] -5.05%

COC(=O)[C@]1(NC(=O)c2ccccc2)C[C@H]1C=O
inactive: [1] 21% | [2] 15.2% | [3] 14.4% | [4] 10.9% | [5] 9.6% | [6] -54.8%

C(=NCCN=Cc1ccccc1)c1ccccc1
inactive: [1] -10.7% | [2] -6.9% | [3] -21.8% | [4] 3.25% | [5] -11.7% | [6] -8.9%

c1ccc(CCN2CCCCCCCC2)nc1
inactive: [1] 1.35% | [2] 7.9% | [3] -4.35% | [4] -23.2% | [5] -8.95% | [6] -0.35%

CSc1nc(NC2OCC(O)C(O)C2O)cc(=O)[nH]1 (centres undefined)
inactive: [1] 7.75% | [2] -0.95% | [3] 10.8% | [4] -2.25% | [5] -13.8% | [6] 1.3%

CC(N(C)Cc1ccccc1)C(C)(O)c1ccccc1 (centres undefined)
inactive: [1] -10.4% | [2] 6.55% | [3] 7.75% | [4] -24.9% | [5] 51% | [6] 30.8%

O=C(COc1ccccc1)OCCCl
inactive: [1] -7.8% | [2] -15.3% | [3] -15.4% | [4] -67.5% | [5] -25.8% | [6] -75.9%

COc1ccc(CNc2cc(OC)c(OC)c(OC)c2)cc1
inactive: [1] -49.1% | [2] -36.7% | [3] -9.55% | [4] 9.25% | [5] -20.4% | [6] -33.1%

Cc1ccsc1C(=O)c1ccccc1
inactive: [1] -11.6% | [2] -7% | [3] -5.65% | [4] -24.6% | [5] -1.5% | [6] 5.45%

OCCOc1ccc(Cl)cc1Cl
inactive: [1] -6% | [2] -32% | [3] -18.2% | [4] -2.85% | [5] -0.8% | [6] 9.05%

O=C(O)c1cc2ccccc2o1
inactive: [1] 11.6% | [2] 0.95% | [3] 16.9% | [4] 20.6% | [5] -2.6% | [6] 30%

COc1ccc(C2=NOC(c3ccc(OC)cc3)C2)cc1 (centres undefined)
inactive: [1] -6.85% | [2] -18.3% | [3] -7.25% | [4] -13.8% | [5] 6.05% | [6] 9.55%

CC1=CCCCC1=O
inactive: [1] -7.25% | [2] -4.35% | [3] 5.6% | [4] 2.4% | [5] -12.9% | [6] -4.15%

Cc1cc(Br)ccc1N
inactive: [1] -3.15% | [2] 1.95% | [3] -9.5% | [4] -36.5% | [5] 19.1% | [6] 9.25%

O=c1[nH]nc(-c2ccccc2)n1/N=C/c1ccncc1
inactive: [1] 21.7% | [2] 16.4% | [3] 15.4% | [4] 10.2% | [5] 17.6% | [6] 22.7%

CC(=O)OCC(OC(C)=O)C(OC(C)=O)C(/C=C/[N+](=O)[O-])OC(C)=O (centres undefined)
inactive: [1] 9.9% | [2] 3.65% | [3] 2.4% | [4] -24.6% | [5] -3.4% | [6] -2.05%

COc1cc(C(NC(N)=O)c2cc3c(cc2O)OCO3)cc(OC)c1O (centres undefined)
inactive: [1] -1.4% | [2] 0.45% | [3] -12.2% | [4] -20.9% | [5] 12.4% | [6] 4.05%

N/N=C(\N)SCCCCCCS/C(N)=N/N
inactive: [1] -10.8% | [2] 2.15% | [3] 24% | [4] 41.5% | [5] 39.9% | [6] -5.2%
